PubChem BioAssay AID1159580 (chemical genetic matrix, 2015)
The campaign covered roughly 5,500 compounds. About 2,000 (36%) were called active. Another 18% or so got no clear call; they are omitted. Cut-off read from the data, not from the text of the source: active = normalized growth mostly below about 0.91 (no sharp cut-off); inconclusive = no clear call, values can overlap the other calls; inactive = mostly above about 0.92. The list shows a part of the results.

Assay: chemical genetic growth profiling, strain panel (AID 1159580);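 note: tested at 20 µM; growth read once vehicle control cultures reached saturation at 30 °C; 1 = growth at the plate median or of vehicle wells; lower values mean less growth of the strain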
Settings: S. cerevisiae deletion strains, growth OD
[1] = locus YAL040C, strain CLN3, hits give low values
[2] = locus YCL061C, strain MRC1 (second series), hits give low values
[3] = locus YDR363W, strain ESC2, hits give low values
[4] = locus YER002W, strain NOP16, hits give low values
[5] = locus YNL175C, strain NOP13, hits give low values
[6] = locus YNL197C, strain WHI3, hits give low values
[7] = locus YNL224C, strain SQS1, hits give low values
[8] = locus YOR083W, strain WHI5 (second series), hits give low values
[9] = locus YPL241C, strain CIN2, hits give low values
[10] = locus YGR078C, strain PAC10, hits give low values

Measured: normalized growth

COc1cc(C(O)CO)ccc1OS(=O)(=O)O (stereo not drawn)
inactive: [1] 0.981 | [2] 1 | [3] 0.994 | [4] 0.991 | locus YGR229C, strain SMI1, hits give low values 1.01 | [5] 0.998 | [6] 1 | [7] 1.01 | locus YNL322C, strain KRE1, hits give low values 1.01 | [8] 1.05 | [9] 0.996

C1COC(NC(C2CC2)C2CC2)=N1
inactive: [1] 1.01 | [2] 0.997 | [3] 1.01 | [4] 0.995 | [10] 0.997 | locus YMR307W, strain GAS1, hits give low values 0.956 | [5] 1.01 | [6] 0.997 | [7] 0.999 | [8] 1.01

CSc1nc(N)c2ncn([C@@H]3O[C@H](COP(=O)(O)OP(=O)(O)OP(=O)(O)O)[C@H](O)C3O)c2n1 (stereo partly drawn)
inactive: [1] 0.978 | locus YDR150W, strain NUM1, hits give low values 1.03 | [4] 0.998 | [10] 0.981 | locus YMR263W, strain SAP30, hits give low values 1 | locus YNL153C, strain GIM3, hits give low values 1.01 | [5] 0.986 | [6] 0.979 | [7] 0.967 | [8] 1 | [9] 1.01

COc1cc(Br)cc(C=Nc2ccc(Sc3ccccc3)nc2Sc2ccccc2)c1O
active: locus YHR030C, strain SLT2, hits give low values 0.489 | locus YLR113W, strain HOG1, hits give low values 0.746 | locus YPL256C, strain CLN2, hits give low values 0.794
inactive: locus YAR019C, strain CDC15, hits give low values 0.968 | locus YBL105C, strain PKC1, hits give low values 0.976 | locus YBR135W, strain CKS1, hits give low values 0.96 | locus YBR136W, strain MEC1, hits give low values 0.973 | locus YBR160W, strain CDC28, hits give low values 0.965 | locus YDL017W, strain CDC7, hits give low values 0.969 | locus YDL028C, strain MPS1, hits give low values 0.962 | locus YDL101C, strain DUN1, hits give low values 0.969 | locus YDL108W, strain KIN28, hits give low values 0.958 | locus YDL132W, strain cdc53, hits give low values 0.949 | locus YDL214C, strain PRR2, hits give low values 0.838 | locus YDR052C, strain DBF4, hits give low values 0.976 | locus YDR054C, strain cdc34, hits give low values 0.957 | locus YDR226W, strain ADK1, hits give low values 0.964 | locus YDR477W, strain SNF1, hits give low values 0.812 | locus YER123W, strain YCK3, hits give low values 0.831 | locus YER133W, strain GLC7, hits give low values 0.843 | locus YFL009W, strain cdc4, hits give low values 0.955 | locus YFL029C, strain CAK1, hits give low values 0.966 | locus YFR003C, strain YPI1, hits give low values 0.967 | locus YFR019W, strain FAB1, hits give low values 0.969 | locus YFR028C, strain CDC14, hits give low values 0.955 | locus YGR040W, strain KSS1, hits give low values 0.857 | locus YGR052W, strain FMP48, hits give low values 0.782 | locus YGR092W, strain DBF2, hits give low values 0.523 | locus YHR079C, strain IRE1, hits give low values 0.703 | locus YHR082C, strain KSP1, hits give low values 0.845 | locus YHR205W, strain SCH9, hits give low values 0.696 | locus YIL147C, strain SLN1, hits give low values 0.964 | locus YJL095W, strain BCK1, hits give low values 0.638 | locus YJL128C, strain PBS2, hits give low values 0.918 | locus YJL157C, strain FAR1, hits give low values 0.848 | locus YJR016C, strain ILV3, hits give low values 0.974 | locus YJR066W, strain TOR1 (second series), hits give low values 0.848 | locus YJR066W, strain TOR1, hits give low values 0.636 | locus YKL048C, strain ELM1, hits give low values 0.935 | locus YKL067W, strain YNK1, hits give low values 0.808 | locus YKL101W, strain HSL1, hits give low values 0.861 | locus YKL193C, strain SDS22, hits give low values 0.962 | locus YKL203C, strain TOR2, hits give low values 0.91 | locus YLR133W, strain CKI1, hits give low values 0.846 | locus YLR403W, strain SFP1, hits give low values 0.772 | locus YML070W, strain DAK1, hits give low values 0.888 | locus YMR001C, strain CDC5, hits give low values 0.951 | locus YMR205C, strain PFK2 (second series), hits give low values 0.843 | locus YMR277W, strain FCP1, hits give low values 0.959 | locus YNL006W, strain LST8, hits give low values 0.971 | locus YNL020C, strain ARK1, hits give low values 0.82 | locus YNL161W, strain CBK1, hits give low values 0.972 | locus YNL183C, strain NPR1, hits give low values 0.72 | locus YNL207W, strain RIO2, hits give low values 0.961 | locus YNL222W, strain SSU72, hits give low values 0.962 | locus YNL307C, strain MCK1 (second series), hits give low values 0.766 | locus YOL078W, strain AVO1, hits give low values 0.963 | locus YOL136C, strain PFK27, hits give low values 0.893 | locus YOR061W, strain CKA2, hits give low values 0.824 | locus YOR119C, strain RIO1, hits give low values 0.838 | locus YOR231W, strain MKK1, hits give low values 0.766 | locus YOR329C, strain SCD5, hits give low values 0.967 | locus YPL031C, strain PHO85, hits give low values 0.827 | locus YPL153C, strain RAD53, hits give low values 0.808 | locus YPL204W, strain HRR25, hits give low values 0.801 | locus YPL209C, strain IPL1, hits give low values 0.968 | locus YPR025C, strain CCL1, hits give low values 0.962 | locus YPR106W, strain ISR1, hits give low values 0.957 | locus YPR111W, strain DBF20, hits give low values 0.939 | strain NNK1, hits give low values 0.97 | strain TSCII, hits give low values 0.964
